Experimental data from PubChem BioAssay AID880 (National Center for Advancing Translational Sciences (NCATS), 2007).
Several values for one entry are separate records, joined by “and”; a condition that tells them apart may be missing. Equal entries are not always repeated. The campaign covered roughly 230,000 compounds. About 1,000 (0.43%) were called active. Calls come from the whole dose curve; as a rule, active = well fitted inhibition curve with a large enough effect (not every such curve was filed as active); inactive = no such curve, though single readings can be large or run the other way. What follows is part of a selection rich in actives, with near analogues and random picks from the rest.

What follows are molecules tested against Guanine nucleotide-binding protein G(i) subunit alpha-1 (Homo sapiens) (UniProt P63096) (assay: qHTS Assay for Inhibitors of RGS12 GoLoco Motif Activity (Red Fluorophore)). Details: Gai1:RGS12 GoLoco peptide FP, rhodamine, 10 min; series mostly up to 61.6 µM.
Chain of Guanine nucleotide-binding protein G(i) subunit alpha-1 (Homo sapiens) (P63096 whole entry, looked up): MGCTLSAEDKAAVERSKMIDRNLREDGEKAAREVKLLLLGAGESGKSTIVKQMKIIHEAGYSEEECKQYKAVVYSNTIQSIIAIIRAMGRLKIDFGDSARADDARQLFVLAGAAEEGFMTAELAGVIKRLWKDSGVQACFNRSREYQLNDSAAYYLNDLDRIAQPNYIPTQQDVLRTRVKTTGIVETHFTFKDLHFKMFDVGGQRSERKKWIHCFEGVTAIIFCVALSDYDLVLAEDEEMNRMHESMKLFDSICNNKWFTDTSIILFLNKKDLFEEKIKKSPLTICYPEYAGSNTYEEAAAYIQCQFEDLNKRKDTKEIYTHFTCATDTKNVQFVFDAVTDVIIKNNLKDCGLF
% is set by controls: 0 for no effect and ±100 for the full control effect; potency is the fitted concentration of half-maximal effect.
Note: nearly all actives have a fitted effect of over 30% in size.

Potency, active:
CC[N+](C)(CC)CCC[n+]1c(-c2ccccc2)c2cc(N)ccc2c2ccc(N)cc21 4.47 µM and 12.6 µM
Cc1cc2nc3c(=O)n(Cc4ccccc4)c(=O)[nH]c3nc2cc1N 12.6 µM
CC1(C)CC(N2CCN(C(c3ccccc3)c3ccccc3)CC2)=CC(=[N+]2CCCCC2)C1 17.8 µM
Cc1ccc(CCCOC(=O)C[N+]2(C)CCCC2)cc1 7.08 µM
Cc1nn(C)cc1N1C(=O)c2cccc3c(N)ccc(c23)C1=O 14.1 µM
Nc1ccc2c3c(cccc13)C(=O)NC2=O 3.16 µM and 20 µM
C[N+]1(CC(O)COc2ccccc2)CCN(C(=O)c2ccc([N+](=O)[O-])cc2)CC1 (stereo not given) 12.6 µM
CCN1/C(=C/c2ccc3ccc(C)cc3[n+]2CC)Sc2ccccc21 0.708 µM
COc1ccc(-c2nc(CS(=O)CC(=O)NCc3ccccn3)c(C)o2)cc1 (stereo not given) 14.1 µM
CC(C)CCOc1ccc(C(=O)C[N+]2(C)CCOCC2)cc1 3.55 µM

Potency, inactive:
CCc1nnc(NC(=O)c2c(O)c3c([nH]c2=O)CCCC3)s1
CCN1C(=O)c2cccc3c(N)ccc1c23
CN(C)CCCCCN(C)Cc1cc2ccccc2o1
CCOC(=O)C1=C(C)c2ccccc2OC1(C)C(=O)OCC (stereo not given)
O=C(CSc1nc2ccccc2s1)Nc1ccc(C(=O)O)cc1
COC(=O)c1nn(-c2cccc(Cl)c2)ccc1=O
Cc1ccccc1CN1C[C@@H]2C[C@@H](c3ccc4nsnc4c3)N3CCC[C@@]23C1=O
Cc1ccc(C(=O)N/C(=C/c2ccco2)C(=O)NCCc2c[nH]c3ccccc23)cc1C
COC(c1ccccc1)(c1ccccc1)C(Oc1nc(C)cc(C)n1)C(=O)O (stereo not given)
Cc1ccc(S(=O)(=O)c2ccc(Oc3ccccc3)cc2)cc1
O=C(/C=C/NCc1ccc(F)cc1)c1ccccc1
CCOC(=O)N1CCN(Cc2nc3ccc([N+](=O)[O-])cc3c(=O)n2-c2cccc(OC)c2)CC1
CN(C)/C(CN1CCCCC1)=C1\N=C(c2ccccc2)OC1=O
O=[N+]([O-])c1cc(S(=O)(=O)CCCN2CCOCC2)ccc1F
O=C(c1ccncc1)N1CCN(c2ccc3ccccc3n2)CC1
COC(=O)CCCCCN1C(=O)NC(c2ccc(-c3ccccc3)cc2)C(C(=O)OCc2ccccc2)=C1C (stereo not given)
C=CC(=O)OCCOCCOCCOCCOC(=O)C=C
CCC(C)[C@@H](N)C(=O)O (stereo not given in full)
Cc1cccc(Br)c1
O=P(O)(CN1CCCCCC1)C1Cc2ccccc2C1
OCC(CO)NC1C[C@](O)(CO)[C@@H](O)[C@H](O)[C@H]1O (stereo not given in full)
COc1ccc(OCCC(=O)c2ccc(OC)cc2)cc1
CC(Sc1nc2c([nH]c3ccccc32)c(=O)n1C)c1ccccc1 (stereo not given)
COC(=O)c1sc(=S)n(-c2ccccc2)c1N
CC(C)=CCN1CCC2(CCc3ccccc32)CC1
CCOC(=O)c1cnc(SC)nc1Sc1ccc(Cl)cc1Cl
CC/C=C\C/C=C\C/C=C\C/C=C\C/C=C\C/C=C\CCC(=O)NCCc1ccc(O)c(O)c1
CC(Oc1ccc(-c2ccccc2)c(F)c1)c1ccn(S(=O)(=O)c2cccc3ccccc23)n1 (stereo not given)
CCOC(=O)c1c(NC(=S)NC)sc2c1CCCC2
Nc1nc2c(ncn2[C@@H]2O[C@H](COP(=O)(O)OP(=O)(O)OP(=O)(O)O)[C@@H](O)C2O)c(=O)[nH]1 (stereo not given in full)
N=C1C(c2nc3ccccc3s2)=C(O)CN1NC(=O)c1ccc([N+](=O)[O-])cc1
Cc1cccc(-n2c(=O)c3c(C)c(C)sc3n(CC(N)=O)c2=O)c1
O=C(NCc1cc(C(F)(F)F)cc(C(F)(F)F)c1)C1CC(c2cccc(F)c2)=NO1 (stereo not given)
CC(C)(C)C1CCC(=NNC(=O)c2cc(-c3ccccc3)n[nH]2)CC1 (stereo not given)
O=C(NCc1ccccn1)c1c(O)c2c([nH]c1=O)CCCC2
Cc1ccc(-c2ncc(Cl)cc2-c2ccc(S(C)(=O)=O)cc2)cn1
CN(C)c1nc(=Nc2cccc(Cl)c2)ss1
O=c1[nH]c(=O)c2nc3ccccc3nc2[nH]1
O=C(OCc1ccccc1)c1ccc(O)cc1
CC(N)(C(=O)O)c1ccc(-c2nn[nH]n2)cc1 (stereo not given)
NC(=O)c1sc(-c2ccsc2)cc1N
CC#CC[N+](C)(C)CCCCCC
S=C(Nc1cccc(Br)c1)N1CCn2cccc2C1c1cccnc1 (stereo not given)
O=C(CCCNS(=O)(=O)c1cccc2nsnc12)NCCN1CCN(c2ccccc2F)CC1
O=C(CC1SC(=Nc2ccccc2)N(Cc2ccccn2)C1=O)Nc1cccc(Cl)c1 (stereo not given)
CC(C)c1cnc(NC(=O)Cc2ccccc2)s1
CC(O)[C@@H](N)C(=O)O (stereo not given in full)
O=c1ccn([C@@H]2O[C@H](COP(=O)(O)OP(=O)(O)OP(=O)(O)O)[C@@H](O)[C@H]2O)c(=O)[nH]1
Cc1ccnc(Nc2nc3ccccc3s2)n1
O=C(c1ccc(F)cc1)N1CCCC(c2nc(-c3cccs3)no2)C1 (stereo not given)
O=P(O)(O)OC[C@H](O)CO
CSC(=S)N/N=C/c1c[nH]c2ccccc12
Cc1ccc(CN2CCN(/N=C/c3cccnc3)CC2)c(C)c1
CCN1/C(=C\c2ccc3ccccc3[n+]2CC)Sc2cc(C)ccc21

activity, negative = inhibition, inactive:
Cc1cccc([C@H]2[C@@H]3C=CC[C@@H](C)[C@@H]3C(=O)N2Cc2ccccc2)c1 6.72% [at 88.7 µM]
